The source of these data is PubChem BioAssay (NCI).

Compounds without any hit were thinned out: in the full panel of roughly 83,000, 20% have a hit.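 The test compound was applied at a single concentration to cells in 96-well plates for 48 hours, and percent growth was recorded.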 Unmarked numbers belong to inactive results. Calls of active or inactive are those of the source. Rule for the calls: active = growth percent below 10; inactive = the rest.

Some test systems named below: DU-145 prostate; K-562 leukemia; MALME-3M melanoma; MDA-MB-231 breast; RXF 393 renal; SF-268 CNS; SF-295 CNS; SF-539 CNS; UACC-257 melanoma; M14 melanoma; HCT-15 colon; HT29 colon; SNB-75 CNS; SNB-19 CNS; U251 CNS; PC-3 prostate; SK-MEL-5 melanoma; UACC-62 melanoma; LOX IMVI melanoma; SK-MEL-28 melanoma.
Assay in all cases: NCI-60 one-dose screen, 48 h (100 = growth as untreated, 0 = no growth, -100 = all killed)
Common to all, as to settings: 10 µM unless noted

Take `O=C1c2c(c3c4ccccc4[nH]c3c3ccc4ccccc4c23)C(=O)N1CCN1CCNCC1`: the growth was 8.13% (active) in the assay on DU-145 prostate; -41.5% (active) in the assay on K-562 leukemia; 80.7% in the assay with MALME-3M melanoma; -66.8% (active) in the assay on MDA-MB-231 breast; 91.6% in the assay on RXF 393 renal; 80.1% in the assay on SF-268 CNS. Besides, the growth was 89.4% in the assay with SF-295 CNS; 82.6% in the assay with SF-539 CNS; 109% in the assay on UACC-257 melanoma; 6.23% (active) with M14 melanoma; -45.2% (active) in the assay on HCT-15 colon; -14.6% (active) in the assay with HT29 colon. Further, the growth with SNB-75 CNS was 85%; with SNB-19 CNS, 74.3%; with U251 CNS, -11.2% (active); in the assay with PC-3 prostate it was 56.6%; in the assay on SK-MEL-5 melanoma, 73.5%; in the assay with UACC-62 melanoma, 82%. Besides, the growth was -87.2% (active) in the assay with LOX IMVI melanoma and 100% in the assay on SK-MEL-28 melanoma.

`c1ccc(Cn2cc3c(c2)-c2oncc2CC3)cc1`: the growth in the assay with DU-145 prostate was 19.6%; in the assay on K-562 leukemia, 13.9%; in the assay with MALME-3M melanoma, 86%; with MDA-MB-231 breast, 8.74% (active); with RXF 393 renal, 0.371% (active); in the assay with SF-268 CNS it was 37.2%. Also, the growth was 20.3% with SF-295 CNS; -9.18% (active) in the assay with SF-539 CNS; 82.8% with UACC-257 melanoma; 19.9% in the assay with M14 melanoma; 26.2% in the assay on HCT-15 colon; 7.96% (active) in the assay with HT29 colon. Also, the growth was 19% in the assay on SNB-75 CNS; 35.7% in the assay with SNB-19 CNS; 28.9% with U251 CNS; 31.9% in the assay with PC-3 prostate; 39.3% in the assay with SK-MEL-5 melanoma; 23.6% in the assay with UACC-62 melanoma. The growth in the assay on LOX IMVI melanoma was 45.5%; in the assay on SK-MEL-28 melanoma, 53.9%.

With `Nc1nc2ccccc2c2c1S(=O)(=O)c1ccc(Cl)cc1C2=O`, the growth is 26.3% in the assay with DU-145 prostate; 11.5% with K-562 leukemia; -21% (active) in the assay on MALME-3M melanoma; 17.5% in the assay with MDA-MB-231 breast; 10.2% with RXF 393 renal; 24.4% with SF-268 CNS. The growth with SF-295 CNS is 31.8%; in the assay with SF-539 CNS, 11.2%; with UACC-257 melanoma, 24.7%; in the assay with M14 melanoma, 17.8%; in the assay with HCT-15 colon, 1.95% (active); in the assay with HT29 colon, 7.01% (active). Besides, the growth in the assay on SNB-75 CNS was 24.5%; in the assay with SNB-19 CNS it was 48.8%; in the assay on U251 CNS, 11.9%; in the assay on PC-3 prostate, 16.5%; in the assay with SK-MEL-5 melanoma it was 28.5%; with UACC-62 melanoma, 24.7%. The growth with LOX IMVI melanoma was 8.26% (active); in the assay on SK-MEL-28 melanoma, 34.5%.

As for `COc1ccc(NC2=C(I)C(=O)c3ncccc3C2=O)cc1`, the growth is -84.2% (active) with DU-145 prostate; 2.18% (active) in the assay on K-562 leukemia; -98.2% (active) with MALME-3M melanoma; -11.8% (active) in the assay with MDA-MB-231 breast; 33% in the assay with RXF 393 renal; 14.7% with SF-268 CNS. For the same compound, the growth in the assay on SF-295 CNS was 8.7% (active); in the assay with SF-539 CNS, -30% (active); with UACC-257 melanoma, 15.9%; in the assay with M14 melanoma it was -65.7% (active); in the assay with HCT-15 colon it was -40.2% (active); in the assay on HT29 colon, 11.5%. The growth in the assay on SNB-75 CNS is -93.1% (active); in the assay on SNB-19 CNS, 19.3%; in the assay with U251 CNS it was -47.7% (active); in the assay on PC-3 prostate it was 12.3%; with SK-MEL-5 melanoma, -94.6% (active); in the assay on UACC-62 melanoma, -71.2% (active). For the same compound, the figures for the growth with LOX IMVI melanoma and with SK-MEL-28 melanoma were -58.6% (active) and 20.5%, respectively.

Turning to `CC(C)(C)CC(C)(C)NC(=O)Nc1ncccc1OCc1ccccc1`, the growth is 97.1% in the assay on DU-145 prostate; 89.3% in the assay on K-562 leukemia; 91.8% in the assay on MALME-3M melanoma; 96.9% in the assay on MDA-MB-231 breast; 116% with RXF 393 renal; 93.1% in the assay on SF-268 CNS. Further, the growth is 88.3% in the assay on SF-295 CNS; 102% in the assay on SF-539 CNS; 85.8% with UACC-257 melanoma; 103% in the assay with M14 melanoma; 86.2% with HCT-15 colon; 80.9% in the assay with HT29 colon. Besides, the growth with SNB-75 CNS was 91.5%; in the assay with SNB-19 CNS, 95.9%; in the assay with U251 CNS it was 96.4%; in the assay with PC-3 prostate it was 82.4%; in the assay with SK-MEL-5 melanoma it was 92.8%; with UACC-62 melanoma, 81.4%. The growth is 90.7% in the assay on LOX IMVI melanoma and 103% in the assay on SK-MEL-28 melanoma.

For the compound `C=CCSc1nnc(NC(=O)CCl)s1`, the growth is 87.4% with DU-145 prostate; 87.7% in the assay with K-562 leukemia; 73.8% in the assay with MALME-3M melanoma; 89.6% in the assay with MDA-MB-231 breast; 97.5% in the assay on RXF 393 renal; 91.9% in the assay on SF-268 CNS. The growth in the assay with SF-295 CNS was 101%; in the assay on SF-539 CNS, 101%; in the assay on UACC-257 melanoma, 79.1%; in the assay with M14 melanoma, 83.2%; in the assay with HCT-15 colon, 89.7%; in the assay with HT29 colon, 110%. Besides, the growth was 103% with SNB-75 CNS; 89.8% in the assay with SNB-19 CNS; 92% in the assay on U251 CNS; 103% in the assay with PC-3 prostate; 88% in the assay on SK-MEL-5 melanoma; 88.8% with UACC-62 melanoma. The growth was 7.79% (active) in the assay with LOX IMVI melanoma and 99% in the assay on SK-MEL-28 melanoma.

As to `Cc1c[n+](Cc2ccc3ccccc3c2)cn1Cc1ccc2ccccc2c1`, the growth with DU-145 prostate was 37.1%; with K-562 leukemia it was 8.82% (active); with MALME-3M melanoma, 0.847% (active); in the assay with MDA-MB-231 breast, -8.23% (active); in the assay with RXF 393 renal, 2.91% (active); with SF-268 CNS, 24.3%. Also, the growth was 45.5% in the assay with SF-295 CNS; 33.1% in the assay on SF-539 CNS; -26.1% (active) in the assay with UACC-257 melanoma; -15.5% (active) in the assay on M14 melanoma; 95.1% in the assay on HCT-15 colon; -35.5% (active) in the assay on HT29 colon. Also, the growth in the assay with SNB-75 CNS was -0.361% (active); in the assay on SNB-19 CNS, 17.7%; in the assay with U251 CNS, 8.55% (active); in the assay on PC-3 prostate it was 10.3%; with SK-MEL-5 melanoma it was -71.2% (active); with UACC-62 melanoma, -30.5% (active). Moreover, the growth is 19.5% in the assay on LOX IMVI melanoma and 4.48% (active) with SK-MEL-28 melanoma.
